Laboratory results from PubChem BioAssay.
Active and inactive are the calls of the source.

What was measured:
[1] = system: PRMT1 (protein arginine N-methyltransferase 1); test: small molecules binding arginine methyltransferase PRMT1 – biochemical, small-molecule microarray, 635 nm fluorescence, primary screen (AID 1088); conditions: higher = more signal;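 also: binding of Prmt1 protein to compounds spotted on small-molecule microarray slides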
[2] = growth effects on S. cerevisiae YJM789 – YJM789 clinical isolate, OD600, 24 h, basal, primary screen (AID 1089); conditions: higher = more signal, called active from +8 up or from −8 down;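 also: growth of clinical yeast isolate S. cerevisiae YJM 789 seeded 1000 cells per well; test concentration not given here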
[3] = S. pombe growth modifiers, basal conditions – strain 972, OD600, 24 h, no modulator, primary screen (AID 1090);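 also: basal condition with compound alone and no growth modifier present; test concentration not given here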; conditions: S. pombe 972 growth, higher = more signal, called active from +8 up or from −8 down
[4] = budding yeast growth modifiers under rapamycin – strain BY4716, OD600, 96 h, primary screen (AID 1091); also: test concentration not given here; conditions: S. cerevisiae BY4716 + rapamycin, higher = more signal, called active from +8 up or from −8 down
[5] = target: Torsin-1A-interacting protein 2 (Homo sapiens) (UniProt Q8NFQ8); test: small molecules binding lysate-expressed LULL1 – cell lysate, human LULL1 lysate, 635/667 nm fluorescence, primary screen (AID 1092); conditions: small-molecule microarray, hLULL1 lysate binding, 635 nm fluorescence; higher = more signal;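 also: probe is lysate of COS7 cells overexpressing human LULL1; score merges per-feature 667 nm fluorescence with signal-to-noise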
Torsin-1A-interacting protein 2 (Homo sapiens), sequence (Q8NFQ8 whole entry, looked up): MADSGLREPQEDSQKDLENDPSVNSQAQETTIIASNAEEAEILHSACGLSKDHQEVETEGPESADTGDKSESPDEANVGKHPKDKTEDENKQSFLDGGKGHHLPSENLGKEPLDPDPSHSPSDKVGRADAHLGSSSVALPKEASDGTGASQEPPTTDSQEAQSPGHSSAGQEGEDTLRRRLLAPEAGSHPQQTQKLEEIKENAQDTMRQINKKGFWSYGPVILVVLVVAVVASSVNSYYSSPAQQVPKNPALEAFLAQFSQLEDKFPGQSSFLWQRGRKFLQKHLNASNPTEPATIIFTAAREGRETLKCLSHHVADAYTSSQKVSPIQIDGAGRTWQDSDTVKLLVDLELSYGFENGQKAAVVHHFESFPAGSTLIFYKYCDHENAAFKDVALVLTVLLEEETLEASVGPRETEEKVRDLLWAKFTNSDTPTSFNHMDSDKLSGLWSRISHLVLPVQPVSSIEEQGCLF

[6] = optical density change of DRC41 E. coli – strain DRC41, OD650, 24 h, E. coli filamentation project, primary screen (AID 1093);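 also: MC1000 strain lacking acrAB efflux and sulA so SOS filamentation is blocked; test concentration not given here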; conditions: E. coli DRC41 growth, higher = more signal, called active from +8 up or from −8 down
[7] = probe aLefty2 binding to arrayed compounds – biochemical, biotinylated probe, 635/667 nm fluorescence, primary screen (AID 1094); conditions: small-molecule microarray, higher = more signal;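 also: score merges spot fluorescence near 667 nm with spot signal-to-noise ratio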
[8] = system: Noggin (protein binding on small-molecule microarray); test: small molecules binding Noggin protein – biochemical, 635/667 nm fluorescence, primary screen (AID 1095); conditions: 635 nm fluorescence, higher = more signal;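 also: score merges 667 nm feature fluorescence with signal to noise over triplicate slides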
[9] = target: Neurogenic locus notch homolog protein 3 (Homo sapiens) (UniProt Q9UM47); test: small molecules binding NOTCH3 protein – biochemical, 635/667 nm fluorescence, primary screen (AID 1096); conditions: small-molecule microarray, 635 nm fluorescence, higher = more signal
Neurogenic locus notch homolog protein 3 (Homo sapiens), sequence (Q9UM47 whole entry, looked up): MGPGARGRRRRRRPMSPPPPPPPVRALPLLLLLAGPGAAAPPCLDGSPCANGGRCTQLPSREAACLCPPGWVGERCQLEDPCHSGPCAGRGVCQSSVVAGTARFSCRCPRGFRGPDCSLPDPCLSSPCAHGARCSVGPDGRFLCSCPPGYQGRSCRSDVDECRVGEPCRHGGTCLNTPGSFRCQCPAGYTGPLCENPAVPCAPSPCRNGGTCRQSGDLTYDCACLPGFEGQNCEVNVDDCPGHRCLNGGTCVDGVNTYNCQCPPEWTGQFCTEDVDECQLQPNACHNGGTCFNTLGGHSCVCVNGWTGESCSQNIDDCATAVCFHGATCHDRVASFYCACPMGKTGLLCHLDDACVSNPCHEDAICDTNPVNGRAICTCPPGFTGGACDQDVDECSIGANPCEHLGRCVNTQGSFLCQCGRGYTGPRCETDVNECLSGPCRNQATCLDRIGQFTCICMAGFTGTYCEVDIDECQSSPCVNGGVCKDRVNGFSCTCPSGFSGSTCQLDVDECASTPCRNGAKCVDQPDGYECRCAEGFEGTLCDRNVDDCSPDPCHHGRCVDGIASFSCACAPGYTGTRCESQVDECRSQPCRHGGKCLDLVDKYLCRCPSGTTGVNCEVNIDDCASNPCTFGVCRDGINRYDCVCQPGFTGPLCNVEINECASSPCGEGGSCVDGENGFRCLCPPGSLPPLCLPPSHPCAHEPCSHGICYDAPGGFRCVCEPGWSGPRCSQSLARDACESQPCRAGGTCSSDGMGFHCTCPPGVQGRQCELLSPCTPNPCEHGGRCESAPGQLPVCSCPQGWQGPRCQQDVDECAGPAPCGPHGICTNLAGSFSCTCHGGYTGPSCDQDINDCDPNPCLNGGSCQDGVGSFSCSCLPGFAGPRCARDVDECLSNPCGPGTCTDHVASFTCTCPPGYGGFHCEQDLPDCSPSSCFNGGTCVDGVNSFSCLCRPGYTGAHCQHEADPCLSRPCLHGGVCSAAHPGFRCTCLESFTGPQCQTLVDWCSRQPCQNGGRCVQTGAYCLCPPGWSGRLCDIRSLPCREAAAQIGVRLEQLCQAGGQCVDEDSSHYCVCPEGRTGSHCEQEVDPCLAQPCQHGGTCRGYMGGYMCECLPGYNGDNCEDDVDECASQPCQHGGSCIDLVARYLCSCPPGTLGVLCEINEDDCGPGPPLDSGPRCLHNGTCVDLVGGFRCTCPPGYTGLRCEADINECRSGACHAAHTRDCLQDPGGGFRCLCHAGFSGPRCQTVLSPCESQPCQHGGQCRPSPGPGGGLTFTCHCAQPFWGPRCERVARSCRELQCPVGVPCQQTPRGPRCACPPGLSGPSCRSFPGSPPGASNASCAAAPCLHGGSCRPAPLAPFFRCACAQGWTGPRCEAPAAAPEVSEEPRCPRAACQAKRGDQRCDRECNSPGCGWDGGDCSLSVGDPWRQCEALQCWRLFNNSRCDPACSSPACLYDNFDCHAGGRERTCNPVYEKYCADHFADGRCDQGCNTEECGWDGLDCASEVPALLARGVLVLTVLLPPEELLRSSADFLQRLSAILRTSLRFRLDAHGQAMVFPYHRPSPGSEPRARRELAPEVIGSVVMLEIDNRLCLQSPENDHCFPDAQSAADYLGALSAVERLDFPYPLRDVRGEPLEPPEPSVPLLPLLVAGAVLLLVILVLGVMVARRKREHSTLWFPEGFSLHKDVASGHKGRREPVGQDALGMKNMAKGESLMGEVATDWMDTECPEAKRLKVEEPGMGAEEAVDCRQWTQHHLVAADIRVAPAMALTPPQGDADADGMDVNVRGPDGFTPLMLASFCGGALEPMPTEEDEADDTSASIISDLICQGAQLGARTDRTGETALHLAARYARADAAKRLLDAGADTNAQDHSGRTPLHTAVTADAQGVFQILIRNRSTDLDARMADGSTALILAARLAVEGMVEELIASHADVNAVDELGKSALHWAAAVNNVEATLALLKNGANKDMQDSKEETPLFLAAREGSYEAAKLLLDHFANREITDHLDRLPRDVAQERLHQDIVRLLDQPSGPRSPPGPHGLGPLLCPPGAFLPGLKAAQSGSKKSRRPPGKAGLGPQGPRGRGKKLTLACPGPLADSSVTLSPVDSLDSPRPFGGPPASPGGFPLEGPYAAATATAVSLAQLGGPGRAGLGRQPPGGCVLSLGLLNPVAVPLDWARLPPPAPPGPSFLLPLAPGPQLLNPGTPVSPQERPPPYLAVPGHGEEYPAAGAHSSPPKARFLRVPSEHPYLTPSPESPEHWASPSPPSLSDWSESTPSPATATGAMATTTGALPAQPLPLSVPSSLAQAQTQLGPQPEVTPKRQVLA

[10] = probe aEGFR binding to arrayed compounds – biochemical, biotinylated probe, 635/667 nm fluorescence, primary screen (AID 1097); conditions: small-molecule microarray, higher = more signal;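 also: probe is a biotinylated anti-EGFR antibody binding compounds printed on slides; score combines fluorescence near 667 nm and signal to noise of each spot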

| Structure (SMILES) | composite z-score [1] | z-score [2] | z-score [3] | z-score [4] | composite z-score [5] | z-score [6] | composite z-score [7] | composite z-score [8] | composite z-score [9] | composite z-score [10] |
| --- | --- | --- | --- | --- | --- | --- | --- | --- | --- | --- |
| COc1ccc([Si](C)(C)[C@@H]2[C@@H](CC(=O)N3Cc4ccccc4C[C@H]3CO)O[C@]3(C(=O)N(Cc4cccc(N5C(=O)COc6ccccc65)c4)c4ccccc43)[C@H]2C)cc1 | 1.49 | -1.38 (inactive) | 0.553 (inactive) | 3.67 (inactive) | 1.25 | 2.33 (inactive) | -0.15 | 0.812 | 1.14 | -0.0981 |
| Cc1cc(C)c(C(O)C2C=CC3C(=O)NC(=O)C3N2Nc2ccccn2)c(C)c1 (stereo not given) | 0.442 | 0.441 (inactive) | 1.11 (inactive) | 0.415 (inactive) | 1.65 | -1.16 (inactive) | 0.0961 | 0.0197 | 0.525 | 0.0221 |
| O[C@@H](Cc1ccccc1)[C@@H](/C=C/c1ccccc1)NCc1ccccc1Br | -0.995 | 0.0419 (inactive) | -11.4 (active) | -1.54 (inactive) | -0.557 | 0.908 (inactive) | 0.0372 | -1.34 | -0.707 | -0.348 |
| COc1ccc([Si](C)(C)[C@@H]2[C@@H](CCO)O[C@]3(C(=O)N(Cc4cccc(N5CCCCC5=O)c4)c4ccccc43)[C@H]2C)cc1 | 1.56 | 2.34 (inactive) | -0.486 (inactive) | 5.16 (inactive) | 2.54 | -0.0838 (inactive) | -0.0915 | 1.22 | 1.09 | -0.0442 |
| COc1ccc([Si](C)(C)[C@H]2[C@H](CC(=O)N3CCC[C@H]3CO)O[C@@]3(C(=O)N(Cc4cccc(N5CCC5=O)c4)c4ccccc43)[C@@H]2C)cc1 | 1.55 | -0.795 (inactive) | 0.289 (inactive) | -0.743 (inactive) | 2.6 | 1.24 (inactive) | 0.226 | 1 | 1.13 | 0.133 |
| CCOC(=O)C1=C[C@@H](C(C)(C)C)N(S(=O)(=O)c2ccc(C)cc2)[C@H]1c1ccc(Cl)c(Cl)c1 | 1.46 | 0.771 (inactive) | 1.71 (inactive) | 2.44 (inactive) | 2.68 | -0.875 (inactive) | 0.201 | 0.346 | 1.09 | 0.239 |
| C=CCC(OC(C)=O)[C@@H]1[C@@H](N(Cc2cc3ccccc3o2)C(=O)c2ccc(-c3ccccc3)cc2)c2cc(OCCCO)ccc2N1C(=O)Cc1ccc2ccccc2c1 (stereo not given in full) | -0.598 | 1.06 (inactive) | 0.263 (inactive) | 1.49 (inactive) | 0.898 | 0.0672 (inactive) | -0.166 | -0.125 | -0.376 | -0.166 |
| CCCCC(=O)N(Cc1ccccc1F)[C@@H]1CC(C(=O)NCCO)=C[C@H](Oc2c(I)cc(CO)cc2OC)[C@H]1O | 1.54 | 0.41 (inactive) | -1.91 (inactive) | -1.02 (inactive) | 1.83 | 0.772 (inactive) | -0.0718 | 2.04 | 1.04 | 0.0209 |
| CC(C)[C@H]1COC(=O)N1C(=O)[C@H]1[C@@H](c2ccccc2)N(c2ccccc2)O[C@@H]1C | 0.842 | -0.384 (inactive) | -2.87 (inactive) | 0.0611 (inactive) | 1.29 | 0.874 (inactive) | -0.0023 | 0.403 | 0.757 | -0.12 |
| C=C(CCCC)C(=O)CC[C@H](OC(=O)c1ccccc1-c1ccccc1C(=O)O)c1ccc(CO)o1 | 1.55 | -0.521 (inactive) | 0.162 (inactive) | 0.437 (inactive) | 1.99 | 0.251 (inactive) | -0.132 | 1.35 | 1.06 | -0.065 |
| O=C1C2C=CC(C(O)CCc3ccccc3)N(Nc3ccccc3)C2C(=O)N1c1ccccc1 (stereo not given) | 1.49 | 0.655 (inactive) | 0.226 (inactive) | 1.43 (inactive) | 3.4 | -1.88 (inactive) | 0.231 | 0.0749 | 1.02 | 0.0864 |
| O=C1c2ccccc2[C@](Cc2ccccc2I)(C(=O)O)[C@H](c2ccc(CO)cc2)N1Cc1ccccc1C(F)(F)F | 1.12 | 0.817 (inactive) | 0.0662 (inactive) | 0.0262 (inactive) | 3.14 | -0.255 (inactive) | -0.243 | 0.033 | 0.263 | -0.379 |
| CN1C(=O)C2C(C1=O)C1C=C(c3ccc(CO)cc3)C2C(C2CC2)N1Cc1cc2c(cc1Br)OCO2 (stereo not given) | 1.53 | -3.93 (inactive) | -6.09 (inactive) | 0.385 (inactive) | 3.49 | -0.911 (inactive) | 0.313 | 0.268 | 1.09 | 0.035 |
| CCN(CC)c1ccc(N2CC=CC34O[C@@H]5/C=C\CCC(C)OC(=O)C5[C@H]3C(=O)N(CCCCCCO)[C@@H]4C2=O)cc1 (stereo not given in full) | -0.661 | -0.13 (inactive) | -0.147 (inactive) | 0.252 (inactive) | 0.989 | 0.477 (inactive) | -0.204 | -0.668 | -0.318 | -0.21 |
| O=C1O[C@H](c2ccccc2)[C@H](c2ccccc2)N2[C@H]1[C@@H](C(=O)N1CCCCCCC1)[C@]1(C(=O)Nc3ccc(C#CC4=CCCCC4)cc31)[C@H]2c1ccc(O)cc1 | 1.56 | -0.177 (inactive) | 0.218 (inactive) | 0.791 (inactive) | 5.19 | 1.26 (inactive) | 1.91 | 2.3 | 1.02 | 1.47 |
| CC(C)[Si]1(C(C)C)O[C@@H](c2ccccc2)c2cc(-c3ccc(-c4ccc(Cl)c(Cl)c4)o3)nc(CCc3ccccc3)c21 | 0.324 | 0.149 (inactive) | -2.2 (inactive) | 3.08 (inactive) | 0.883 | -0.823 (inactive) | -0.126 | -1.37 | -1.78 | -0.248 |
| COc1ccc(CCNC(=O)[C@@]2(C)c3ccccc3C(=O)N(Cc3ccccc3)[C@H]2c2ccc(CO)cc2)cc1 | 1.53 | -1.25 (inactive) | -1.1 (inactive) | -0.648 (inactive) | 3.05 | -0.0282 (inactive) | 0.166 | 1.33 | 1.07 | 0.0192 |
